Values without a mark were called inactive.

One experiment relates to Plasmodium falciparum NF54-HGL (transmission to Anopheles stephensi). Kind of experiment: percentage of barcode signal found in uninfected mosquitoes (transmission-blocking activity); higher = stronger blocking of transmission to mosquito, active = 80 or more. The conditions noted are these: 10 µM; gametocyte preincubation time 24 h; readout time post-feed 8 days. The procedure: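 The mixture was fed to Anopheles stephensi in 96-well plates as blood meals tagged with DNA-barcoded Asaia bacteria. Eight days later, mosquitoes were classed infected or uninfected by luminescence (mean + 5 SD of unfed controls). Barcodes were quantified by Luminex MagPlex-TAG in the pooled uninfected and infected Asaia cultures, background-corrected, and the score is % of barcode signal in uninfected mosquitoes = 100*Iu/(Iu+Ii).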
Turning to `CC(C)(C)OC(=O)N1CCN(c2nccc(-c3ccc(-c4ccc(Cl)cc4)s3)n2)CC1`, the “percentage of barcode signal found in uninfected mosquitoes” value (from here on “percentage of barcode signal found”) was 20.6%.
In the case of `CCCCc1ccc(NC(=O)Nc2ccc(O[C@H]3CCCC[C@@H]3N(C)c3ccccc3)c(F)c2)cc1`, the “percentage of barcode signal found” value was 28.1%.
As to `COc1ccc(OC)c(NCc2ccc3nc(N)nc(N)c3c2Cl)c1`, the “percentage of barcode signal found” value is 94.7% (active).
For the molecule `COc1cccc2c(C)nc(N=C(N)N)nc12`, the “percentage of barcode signal found” value is 24.9%.
For `COC(=O)C1=C(C)NC(C)=C(C(=O)OC(C)C)C1c1cccc2nonc12` (stereo not given), the “percentage of barcode signal found” value was 57.4%.
On the same count and under the same terms, under `Cc1ccc2oc(-c3cc(NC(=O)Cc4ccccc4)ccc3Cl)nc2c1` stands 24%; under `CC(C)(C)OC(=O)N1CCC(Cn2nc(-c3cnc4ccccc4c3)c3c(N)ncnc32)CC1`, 24.4%; under `CS(=O)(=O)N1CCC(CCn2nc(Cc3cccc4ccccc34)c3c(N)ncnc32)CC1`, 45.3%.
Regarding `CC1CS(=O)(=O)CCN1/N=C/c1ccc([N+](=O)[O-])o1` (stereo not given), the “percentage of barcode signal found” value is 91.3% (active).
With `O=C(Nc1ccc2c(c1)B(O)OC2)c1ccccc1C(F)(F)F`, the “percentage of barcode signal found” value is 84.1% (active).
In the case of `Cc1nc(-c2ccccn2)nc(N2CCC(Cc3ccccc3)C2)c1Cl` (stereo not given), the “percentage of barcode signal found” value is 78%.
The same measure, in the same setting: under `CCC(Sc1nc2ccccc2o1)C(=O)Nc1nccs1` (stereo not given) stands -4.79%; under `CNC1C(OC2C(OC3C(O)C(O)C(NC(=N)N)C(O)C3NC(=N)N)OC(C)C2(O)C=O)OC(CO)C(O)C1O` (stereo not given), 47%.
`O=C(NC1CCN(c2ccnc3ccccc23)C1)c1cccc(C(F)(F)F)c1` (stereo not given): the “percentage of barcode signal found” value is 71.6%.

Still in this experiment, the particulars now being: 20 µM; gametocyte preincubation time 24 h; readout time post-feed 8 days.
Regarding `NS(=O)(=O)c1cccc(-c2ccc3ncc(N4CCOCC4)nc3c2)c1`, the “percentage of barcode signal found” value was 64.7%.
For `COc1cc(-c2cc(-c3ccc(S(C)(=O)=O)cc3)cnc2N)ccc1O`, the “percentage of barcode signal found” value was 48.6%.
Same read-out and setting: under `CCCn1c(NC(=O)c2ccc3ccccc3n2)nc2ccccc21` stands 56.6%; under `c1ccc2c(c1)CN(CC1CC1)CC1(CCN(Cc3c[nH]c4cnccc34)CC1)O2`, 30.7%; under `Clc1ccc(-n2cc(COc3ccnc4ccccc34)nn2)cc1`, 34.4%.
With `CC(C)(C)C(=O)N(CCCCCCN1C[C@H](O)[C@@H](O)[C@H](O)[C@H]1CO)C1CCCCCC1`, the “percentage of barcode signal found” value is 17%.
As for `COc1ccc(Oc2ccc([C@@H](C)N(C)c3ncc4c(N)nc(N)nc4n3)cc2)cc1`, the “percentage of barcode signal found” value was 72.1%.
In the case of `CCCCN(CCCC)c1c(C#N)cc(S(=O)(=O)Nc2ccccc2)cc1C#N`, the “percentage of barcode signal found” value is 10.5%.
The same measure, in the same setting: under `CC(=O)Nc1ccc(-c2noc(CC3CCCN(Cc4cccc(F)c4C)C3)n2)cc1` (stereo not given) stands 0.0253%.
As for `O=C(NCCc1ccn(-c2ccccc2)n1)C1CCCCC1`, the “percentage of barcode signal found” value was 3.62%.
On the same count and under the same terms, under `Cc1ccc(-c2cc(C(=O)Nc3cccnc3)c3cc(Br)ccc3n2)cc1` stands 42.5%; under `O=C(C1CCN(c2cc(-n3cccc3)ncn2)CC1)N1CCc2ccccc2C1`, 26.4%; under `Cc1cc(OCC(=O)Nc2ccc(C(C)C)cc2)n(C)c(=O)c1C#N`, 35%.
On to `COc1cccc(OC)c1C(=O)Nc1ccc(Cl)c(-c2nc3ccccc3s2)c1`, for which the “percentage of barcode signal found” value is 13.2%.
Consider `Cc1ccc(S(=O)(=O)Nc2ccc(CN3CCN(C(=O)c4cccc(C#N)c4)CC3)cc2)cc1`, for which the “percentage of barcode signal found” value is 0.0235%.
Take `NCCC(O)C(=O)N[C@@H]1C[C@H](N)[C@@H](OC2O[C@H](CN)[C@@H](O)[C@H](O)[C@H]2O)[C@H](O)C1OC1O[C@H](CO)[C@@H](O)[C@H](N)[C@H]1O` (stereo not given in full): the “percentage of barcode signal found” value is 37.6%.
Take `c1ccc(-c2nc(NC3CCCCC3)cc(C3CC3)n2)nc1`: the “percentage of barcode signal found” value was 99.2% (active).
In the case of `CC(C)(C)c1ccc(N[C@@H]2CCCC[C@H]2NC(=O)c2ccco2)cc1`, the “percentage of barcode signal found” value is 31.3%.
`COc1cc(CN2CCC3(C=Cc4ccccc43)CC2)cc2c1OCO2`: the “percentage of barcode signal found” value is 0.609%.
Regarding `Cc1nn(C)cc1C(C)Nc1nncc(-c2ccc(C(F)(F)F)cc2)n1` (stereo not given), the “percentage of barcode signal found” value is 89.3% (active).
With `NCCN(C(=O)c1ccc(Cl)cc1Cl)c1ccc(OCc2ccc(Cl)cc2)cc1`, the “percentage of barcode signal found” value was 65.8%.
Consider `CCCCc1ccc(C(=O)Nc2nccc3ccccc23)nc1`, for which the “percentage of barcode signal found” value is 48.5%.
For `CC(C)(CN)c1nc(-c2ccc(Cl)c(O)c2)c(-c2ccnc(N)n2)[nH]1`, the “percentage of barcode signal found” value was 80.9% (active).
For `CN1CCCN(C(c2ccccc2)c2ccc(Cl)cc2)CC1` (stereo not given), the “percentage of barcode signal found” value is 25.1%.
Turning to `c1cncc(NCc2ccc(-c3cc4ccncc4cc3OC3CCNCC3)s2)c1`, the “percentage of barcode signal found” value is 99.4% (active).
Same read-out and setting: under `CC(C)(C)c1cnc(NC(=O)c2ccccc2O)s1` stands 21.3%.

The record behind these values is the supplement of paper PMC8726507.
